Laboratory results: PubChem BioAssay
Calls of active or inactive are those of the source.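 How the source made its calls, unless noted: active means thallium flux through the channel raised or lowered by more than 3 SD from vehicle-only wells, actives on both sides; inactive means the rest.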

Legend:
[1] = P. berghei load reduction in hepatocytes – cell-based, HepG2, luciferase luminescence, HepG2 viability, primary screen (AID 624349; in the data active means parasite load remaining mostly below about 12%, no sharp cut-off; inactive means mostly above about 10%;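 further: 100% = mean of DMSO negative control wells on the same plate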); details: P. berghei liver stage in HepG2, luciferase luminescence, concentration not given here; parasite load remaining: stronger effect = lower value; viability: measured here: HepG2 viability without parasites
[2] = signal quenchers or enhancers, Cy5 substrate/SSB – biochemical, NIH Clinical Collection, E. coli SSB, artefact control for HCV NS3 helicase inhibitor project (AID 743268; call rule not given here); details: Cy5-oligo bound E. coli SSB, fluorescence interference
[3] = tested on: Hepatitis C virus NS3 helicase; test: blockers of NS3h binding to DNA – biochemical, fluorescence polarization, NIH Clinical Collection, primary screen (AID 743270; call rule not given here); details: NS3 helicase binding to Cy5-dT15 DNA, stronger effect = higher value, concentration not given here
[4] = biological target: Single-stranded DNA-binding protein (Escherichia coli (strain K12)) (UniProt P0AGE0); test: SSB-ssDNA binding inhibitors – biochemical, fluorescence polarization, NIH Clinical Collection, counter-screen for HCV NS3 helicase inhibitor project (AID 743271; in the data active means inhibition above about 28%); details: E. coli SSB-DNA binding, stronger effect = higher value, concentration not given here
[5] = compounds distorting NS3 helicase fluorescence signal – biochemical, NIH Clinical Collection, artefact control for HCV NS3 helicase inhibitor project (AID 743272; call rule not given here;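 further: HCV NS3 helicase with a Cy5 labelled single stranded DNA probe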); details: fluorescence interference counterscreen, HCV NS3 helicase assay; stronger effect = lower value
[6] = modulation of C. elegans fzo-1 (AID 1259413; call rule not given here;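 further: fzo-1 mutant C. elegans worms in liquid wells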); details: C. elegans fzo-1 modulator screen, mean read-out; stronger effect = higher value
[7] = viability loss with induced miR-34 in A549 – imaging, A549 dox-inducible miR-34, nuclei and caspase counts, primary screen (AID 1347080;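 active means compounds whose cell count with miR-34 switched on is under 0.7 times the count with it off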); details: A549 miR-34 inducible, Hoechst nuclei count, 48 h
F380Y = test: BK channel mutant inhibitors and activators – cell-based, U2OS BacMam, thallium flux, beta subunits, selectivity assay, profiling panel (AID 1259406); details: U2OS BacMam BK variants, at 30 µM;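 further: initial slope of Thallos dye fluorescence rise after thallium is added; log ratio against the mean of 0.3% DMSO vehicle wells on the same plate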
F380Y/beta1 = test: as above; details: U2OS BacMam BK variants, at 30 µM
F380Y/beta2Delta = test: as above; details: U2OS BacMam BK variants, at 30 µM
F380Y/beta4 = test: as above; details: U2OS BacMam BK variants, at 30 µM
[8] = biological target: Calcium-activated potassium channel subunit alpha-1 (Homo sapiens) + Leucine-rich repeat-containing protein 26 (Homo sapiens) (UniProt Q12791+Q2I0M4); test: as above; details: U2OS BacMam BK variants, F380Y/Slo1WT/gamma1, at 30 µM
Sequence of Calcium-activated potassium channel subunit alpha-1 (Homo sapiens) + Leucine-rich repeat-containing protein 26 (Homo sapiens) (Q2I0M4 whole entry, looked up, one chain of several): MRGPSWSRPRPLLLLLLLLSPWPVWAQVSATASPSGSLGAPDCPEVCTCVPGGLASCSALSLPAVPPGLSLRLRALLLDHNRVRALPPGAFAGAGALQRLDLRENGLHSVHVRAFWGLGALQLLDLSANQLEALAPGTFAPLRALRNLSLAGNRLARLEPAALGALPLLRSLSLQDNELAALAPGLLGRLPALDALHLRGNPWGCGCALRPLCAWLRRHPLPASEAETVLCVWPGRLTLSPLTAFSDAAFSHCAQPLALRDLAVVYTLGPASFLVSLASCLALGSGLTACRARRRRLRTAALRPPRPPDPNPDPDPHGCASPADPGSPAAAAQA

R275C = test: as above; details: U2OS BacMam BK variants, at 30 µM
R275C/beta1 = test: as above; details: U2OS BacMam BK variants, at 30 µM
R275C/beta2Delta = test: as above; details: U2OS BacMam BK variants, at 30 µM
R275C/beta4 = test: as above; details: U2OS BacMam BK variants, at 30 µM
R275C/Slo1WT/beta2 = test: as above; details: U2OS BacMam BK variants, at 30 µM
[9] = MELAS cybrid and Rieske KO viability enhancers – cell-based, MELAS cybrids, Rieske KO mouse fibroblasts, CellTiter-Glo, primary screen (AID 1508586;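 active means mean z-score across replicates of 1.96 or higher in either the MELAS or the Rieske mutant cell line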;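 further: z relative to plate mean and SD of compound and empty wells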); details: low glucose
[10] = stronger effect = lower value, cell number ratio, induced over uninduced
[11] = measured here: relative caspase fold change +Dox/-Dox
[12] = measured here: total cells with miR-34 induction, stronger effect = lower value
[13] = measured here: total cells without miR-34 induction

Q: What does the source list for `CNC(=O)Oc1ccc2c(c1)[C@]1(C)CCN(C)C1N2C` (stereo not given in full)?
A: parasite load remaining [1]: 98.8% (inactive); viability [1]: 84.5%; fluorescence ratio [2]: 1.1 (inactive); inhibition [3]: 5.94% (inactive); inhibition [4]: -0.1% (inactive); fluorescence ratio [5]: 1.08 (inactive); mean signal [6]: 259 (inactive); fold change [7, 10]: 0.976 (inactive); fold change [7, 11]: 1.81; cell count [7, 12]: 10400; cell count [7, 13]: 10600; log fold change Tl+ flux (F380Y): -0.0388 (inactive); log fold change Tl+ flux (F380Y/beta1): -0.0363 (inactive); log fold change Tl+ flux (F380Y/beta2Delta): -0.00825 (inactive); log fold change Tl+ flux (F380Y/beta4): 0.000651 (inactive); log fold change Tl+ flux [8]: 0.0144 (inactive); log fold change Tl+ flux (R275C): -0.0205 (inactive); log fold change Tl+ flux (R275C/beta1): 0.00244 (inactive); log fold change Tl+ flux (R275C/beta2Delta): -0.0145 (inactive); log fold change Tl+ flux (R275C/beta4): 0.023 (inactive); log fold change Tl+ flux (R275C/Slo1WT/beta2): -0.0113 (inactive)

Q: With `COc1cc(C)c(/C=C/C(C)=C/C=C/C(C)=C/C(=O)O)c(C)c1C` as the molecule, how does the parasite load remaining [1] read?
A: 45.7% (inactive)

Q: What about the viability [1] of the same molecule?
A: 100%

Q: What about the fluorescence ratio [2] of the same molecule?
A: 1.04 (inactive)

Q: What about the inhibition [3] of the same molecule?
A: 4.09% (inactive)

Q: And the inhibition [4]?
A: 4.1% (inactive)

Q: And the fluorescence ratio [5]?
A: 1 (inactive)

Q: What about the mean signal [6] of the same molecule?
A: 260 (inactive)

Q: And the fold change [7, 10]?
A: 0.995 (inactive)

Q: What about the fold change [7, 11] of the same molecule?
A: 2.52

Q: And the cell count [7, 12]?
A: 10300

Q: What about the cell count [7, 13] of the same molecule?
A: 10300

Q: What about the z-score ([9]; MELAS cybrid survival, CellTiter-Glo 48 h, stronger effect = higher value) of the same molecule?
A: 0.713 (inactive)

Q: And the z-score ([9]; Rieske KO mouse fibroblast survival, CellTiter-Glo 72 h)?
A: 1.44

Q: And the log fold change Tl+ flux (F380Y)?
A: -0.0381 (inactive)

Q: And the log fold change Tl+ flux (F380Y/beta1)?
A: 0.176 (active)

Q: What about the log fold change Tl+ flux (F380Y/beta2Delta) of the same molecule?
A: 0.35 (active)

Q: And the log fold change Tl+ flux (F380Y/beta4)?
A: 0.0442 (inactive)

Q: What about the log fold change Tl+ flux [8] of the same molecule?
A: 0.229 (active)

Q: What about the log fold change Tl+ flux (R275C) of the same molecule?
A: -0.0134 (inactive)

Q: And the log fold change Tl+ flux (R275C/beta1)?
A: 0.389 (active)

Q: What about the log fold change Tl+ flux (R275C/beta2Delta) of the same molecule?
A: 0.261 (active)

Q: What about the log fold change Tl+ flux (R275C/beta4) of the same molecule?
A: 0.228 (active)

Q: What about the log fold change Tl+ flux (R275C/Slo1WT/beta2) of the same molecule?
A: -0.0131 (inactive)

Q: Which parasite load remaining [1] does the source give for `CC(=O)OCC(=O)C12OC3(CCCC3)OC1CC1C3CCC4=CC(=O)C=CC4(C)C3(F)C(O)CC12C` (stereo not given) here?
A: 72.8% (inactive)

Q: And the viability [1]?
A: 95.1%

Q: And the fluorescence ratio [2]?
A: 1.06 (inactive)

Q: What about the inhibition [3] of the same molecule?
A: -5% (inactive)

Q: And the inhibition [4]?
A: 0.29% (inactive)

Q: What about the fluorescence ratio [5] of the same molecule?
A: 0.98 (inactive)

Q: What about the mean signal [6] of the same molecule?
A: 242 (inactive)

Q: What about the fold change [7, 10] of the same molecule?
A: 0.97 (inactive)

Q: What about the fold change [7, 11] of the same molecule?
A: 1.12

Q: What about the cell count [7, 12] of the same molecule?
A: 5910

Q: What about the cell count [7, 13] of the same molecule?
A: 6100

Q: And the log fold change Tl+ flux (F380Y)?
A: 0.16 (active)

Q: What about the log fold change Tl+ flux (F380Y/beta1) of the same molecule?
A: -0.0293 (inactive)

Q: What about the log fold change Tl+ flux (F380Y/beta2Delta) of the same molecule?
A: 0.0485 (inactive)

Q: What about the log fold change Tl+ flux (F380Y/beta4) of the same molecule?
A: -0.0119 (inactive)

Q: And the log fold change Tl+ flux [8]?
A: 0.0537 (inactive)

Q: And the log fold change Tl+ flux (R275C)?
A: -0.00403 (inactive)

Q: What about the log fold change Tl+ flux (R275C/beta1) of the same molecule?
A: 0.0957 (inactive)

Q: And the log fold change Tl+ flux (R275C/beta2Delta)?
A: 0.0763 (inactive)

Q: What about the log fold change Tl+ flux (R275C/beta4) of the same molecule?
A: 0.0347 (inactive)

Q: And the log fold change Tl+ flux (R275C/Slo1WT/beta2)?
A: 0.084 (inactive)
